High-throughput results deposited in PubChem by National Center for Advancing Translational Sciences (NCATS).
Rows were chosen to be rich in hits. Some 14% of all compounds tested hit in one or more screens of this group.
HCMV antiviral: blocks human cytomegalovirus replication; activity change, negative = inhibition, % at 57.5 µM; actives 4.5% (n = 410,000); HFF cells, HCMV-luciferase reporter, 72 h; stronger effect = lower value; AID 1259415; in the data active = activity change below about -60%; inconclusive = no clear call, values can overlap the other calls; inactive = above about -39%
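After 16 h attachment at 37C, HFF cells received test compound and HCMV-luciferase (1 PFU/cell); reporter luminescence read 72 h later, data normalized against buffer-only and known inhibitor Salinomycin.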
Sm TGR inh: blocks Schistosoma mansoni thioredoxin glutathione reductase | purified TGR, DTNB reduction, TNB absorbance 405 nm | Potency, µM (top dose mostly 114 µM), inactives show top-dose activity change, negative = inhibition, usual class: inhibitors | actives 3% (n = 360,000); note: potency is the fitted concentration of half-maximal effect; nearly all actives have a fitted effect of over 60% in size
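Kinetic colorimetric format: TGR-catalysed, NADPH-driven DTNB reduction monitored via TNB absorbance. Enzyme dispensed at 20 nM; compound exposure 15 min at room temperature before reaction start.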
FBPA Giardia inh: Giardia lamblia aldolase inhibition; Potency, µM (top dose mostly 59.6 µM), for inactives: at the top dose activity, negative = inhibition, usual class: inhibitors; A8B2U2; actives 0.71% (n = 290,000); purified Giardia FBPA; note: potency is the fitted concentration of half-maximal effect; nearly all actives have a fitted effect of over 55% in size
Target sequence (A8B2U2 whole entry, looked up): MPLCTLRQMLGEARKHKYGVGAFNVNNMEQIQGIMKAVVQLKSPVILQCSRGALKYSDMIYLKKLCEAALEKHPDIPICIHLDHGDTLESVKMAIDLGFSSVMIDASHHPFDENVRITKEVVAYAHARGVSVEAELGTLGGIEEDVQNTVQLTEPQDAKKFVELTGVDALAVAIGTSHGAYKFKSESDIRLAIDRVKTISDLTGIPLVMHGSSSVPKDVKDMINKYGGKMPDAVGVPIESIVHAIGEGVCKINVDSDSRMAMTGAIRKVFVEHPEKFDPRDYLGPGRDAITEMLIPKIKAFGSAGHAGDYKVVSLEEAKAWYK
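40 nM FBPA preincubated 10 min at RT with compound (up to 57.5 uM final), then substrate plus GAPDH/TPI/NAD/arsenate coupling and diaphorase/resazurin added. Fluorescence read after 20 min at RT, 525/598 nm.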
Pf growth 48h: inhibits P. falciparum growth in the first generation, 48 h. P. falciparum luciferase growth in erythrocytes, 48 h. Potency, µM (highest dose often 28.7 µM), without a hit: top-dose activity change, negative = inhibition, hits mostly inhibitors. actives 5.9% (n = 310,000). AID 504832; note: potency is the fitted concentration of half-maximal effect
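Parasite viability was followed by luminescence of a genomically integrated firefly luciferase. Cultures held 0.1% parasitemia at 2% hematocrit (final), incubated under 5% CO2 at 37 C.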
Pf growth 96h: inhibits malaria parasite growth, 96 h; P. falciparum luciferase reporter growth, 96 h; Potency, µM (titrated, usually from 28.7 µM), for the others: at the highest dose activity change, negative = inhibition, most hits filed as inhibitors; actives 6.9% (n = 320,000); note: potency is the fitted concentration of half-maximal effect
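Cell-based qHTS: luciferase-tagged P. falciparum in erythrocytes (2% hematocrit, 0.05% parasitemia final) incubated with compounds for 96 hours, 37 C, 5% CO2; luciferase detection reagent then added and luminescence measured.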
* hit, by the source's call; i = inactive; ? = inconclusive; . = not tested or not shown; [ ] = another dose, or the depositor's remark. Unless noted, calls come from the whole dose curve; as a rule, active = well fitted curve in the direction sought with a large enough effect; inconclusive = small, poorly fitted or top-dose-only effect, or another doubt; inactive = no such curve, though single readings can be large; an effect the other way counts as inactive or inconclusive. % is set by controls: 0 for no effect and ±100 for the full control effect.

SMILES	HCMV antiviral	Sm TGR inh	FBPA Giardia inh	Pf growth 48h	Pf growth 96h
Cc1cccc(OCC(=O)NCC(c2cccs2)N2CCOCC2)c1 (stereo not given)	9	-9%	.	-1%	-8%
CC1=C(c2ccc(C(C)C)cc2)S(=O)(=O)NC1=NCc1ccccc1C	-19	7%	.	.	.
CC(=O)c1ccccc1NS(=O)(=O)c1ccc2c(c1)CC(=O)N2	-7	3%	.	?	4.7µM*
CNc1ccnc(-c2cccc(NS(C)(=O)=O)c2)n1	.	.	1%	.	.
Cc1cccc(CN2CCC(Oc3ccc(C(=O)N4CCCCC4)cc3)CC2)c1	31	2%	.	?	9.3µM*
COc1ccc(NS(=O)(=O)c2cc(NC(=O)CCc3ccccc3)ccc2N2CCOCC2)cc1	-19	.	.	.	.
COc1cccc(/C=C2\CCc3ccccc3C2=O)c1	0	1%	0%	80%	i
COc1ccc(NC(=O)/C(C#N)=C/c2cccnc2)c(OC)c1	-8	-11%	1%	-20%	1µM*
Cc1ccccc1-n1nc(CO)c(C(=O)NCc2cccs2)n1	-40	0%	.	.	.
O=C(OCCCOC(=O)c1ccc([N+](=O)[O-])o1)c1ccc([N+](=O)[O-])o1	-7	-18%	.	13µM*	6%
CC(C)c1ccc(C2CC(=O)N3CN(Cc4ccco4)CSC3=C2C#N)cc1 (stereo not given)	3	2.2µM*	?	?	?
COc1cccc(CNC(=O)Cn2c(=O)ccc3cc(S(=O)(=O)N4CCC(C)CC4)ccc32)c1	9	4%	.	.	.
C=CCOc1ccc(/C=C/C(=O)OCC(=O)NCc2ccco2)cc1	-9	1%	.	6%	21%
Cc1cc(Nc2ccccc2)n2nc(C)c(-c3ccccc3)c2n1	-18	9%	5%	?	-30%
COc1cc(C(=O)Nc2ccncc2)c([N+](=O)[O-])cc1OC	9	6%	-4%	?	?
Cc1ccc(C)c(OCCn2cc(/C=C(\C#N)C(=O)NCc3ccco3)c3ccccc32)c1	37	-2%	-2%	9.3µM*	0%
N#Cc1nc(-c2ccc(F)cc2)oc1N1CCCCC1	-22	6%	-15%	0%[0.00184 µM]	-7%
COc1ccc2cc3[n+](cc2c1OC)CCc1cc2c(cc1-3)OCO2	-96*	-6%	?	0.23µM*	0.15µM*
CC(C)N(C)c1ncnc2c1ncn2[C@H]1CN(Cc2cccs2)C[C@@H](CO)O1	-23	.	.	.	.
O=C(NCc1cc(F)cc(F)c1)[C@H]1[C@H](CO)[C@H]2Cn3c(cccc3=O)[C@@H]1N2C(=O)c1ccccn1	-10	.	.	.	.
CC(=O)c1cccc(CN2CCC(C(=O)Nc3ccc(Oc4cccnc4)cc3)CC2)c1	?	-16%	.	?	?
O=C1NC(=O)C2(CCc3ccccc32)N1 (stereo not given)	0	3%	-3%	14%	-15%
COc1ccc2c(c1)C(n1ccc3ccccc31)C(=O)N2Cc1ccc(C(F)(F)F)cc1 (stereo not given)	27	.	.	.	.
O=C(O)/C=C/C(=O)N(CC1CCCO1)C1CC(=O)N(c2c(Cl)cccc2Cl)C1=O (stereo not given)	-5	40µM*	-1%	54%	42%
CC(NC(=S)Nc1cccc(C(F)(F)F)c1)C(C)(C)C (stereo not given)	?	11%	-4%	?	13µM*
SMILES	HCMV antiviral	Sm TGR inh	FBPA Giardia inh	Pf growth 48h	Pf growth 96h
O=C(Nc1cccnc1Cl)c1cc([N+](=O)[O-])ccc1Cl	-75*	-13%	-3%	-23%	?
O=C(Nc1ccc(Oc2cccc(C(F)(F)F)c2)nc1)c1ccccc1	-30	3%	0%	10µM*	15µM*
CCCCc1ccc(-c2c(C#N)c(N)nc3c2CCCC3)s1	10	5%	0%	?	13µM*
CC(C)(C)c1ccc(CSc2cnn(C(C)(C)C)c(=O)c2Cl)cc1	-78*	-10%	6%	?	?
COc1cc(OC)c(C(=O)N/N=C/c2ccoc2)cc1OC	-69*	0%	-9%	3%	-33%
CCC(=O)N[C@@H]1CCc2cccc(OC)c2C1	.	.	5%	.	.
Cc1cc(CN(C)C(=O)c2cc(COc3ccc4ncccc4c3)on2)on1	-80*	32µM*	-2%	-8%	5%
Nc1ncnc2c1ncn2[C@@H]1O[C@H](CNC(=O)[C@@H](N)Cc2ccccc2)[C@@H](O)[C@H]1O	-20	.	.	.	.
Cc1ccc(NC(NC(=O)OCCn2c([N+](=O)[O-])cnc2C)C(Cl)(Cl)Cl)cc1 (stereo not given)	.	-11%	-1%	5.2µM*	?
O=C1/C(=C/c2cccc(F)c2)Oc2cc(O)ccc21	1	-14%	7%	24%	32%
Cc1cc(C)n(-c2nnc(N3CCN(c4ccc(F)cc4)CC3)nn2)n1	20	3%	-26%	?	0.37µM*
CC1(C)O[C@H]2C[C@@H]3[C@H]4CCC5=CC(=O)C=C[C@]5(C)[C@@]4(F)[C@@H](O)C[C@]3(C)[C@]2(C(=O)CO)O1	.	.	-2%	?	9.5µM*
NC(=O)c1ccc(-n2nnnc2SCC(=O)NC2CCCCC2)cc1	-12	-2%	6%	27%	13µM*
COc1ccc(CCNC(=O)c2nnn(-c3ccccc3OC)c2N)cc1OC	29	4%	-1%	0%	?
CCOc1ccc(NC(=O)Cn2c(=O)n(Cc3ccccc3)c(=O)c3sc4ccccc4c32)cc1	15	3%	.	.	.
COc1cccc(C2c3c(-c4ccccc4O)n[nH]c3C(=O)N2Cc2cccnc2)c1 (stereo not given)	12	-1%	.	.	.
CCOC(=O)c1sc(N2C(=O)C(O)=C(C(=O)c3ccco3)C2c2ccc([N+](=O)[O-])cc2)nc1C (stereo not given)	-24	.	.	.	.
